Reference: ChEMBL document CHEMBL5606458, “ASAP - ZIKV NS2B-NS3 protease fluorescence single point” (2024)
The whole screen tested about 2,700 compounds, of which about 160 (5.9%) showed an effect of 50% or more. This is one part of a sample in which strong results are shown more often than they occur.

Target: Nonstructural protein 3 (Zika virus) (UniProt A0A024AXB9)
[1] = PRVABC59, Concentration 50.0 uM, Number of replicates 1.0

Nonstructural protein 3 (Zika virus), sequence (A0A024AXB9 as listed by the source): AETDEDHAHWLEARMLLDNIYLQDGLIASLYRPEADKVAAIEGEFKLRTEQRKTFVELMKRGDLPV

## O=Cc1ccc(N2CCC(C(=O)N3CCN(c4ccc([N+](=O)[O-])cc4C(F)(F)F)CC3)CC2)cc1
[1]
  inhibition: 51.4%

## O=Cc1ccc(N2CCC(C(=O)N3CCC(CCN4CCCC4)CC3)CC2)cc1
[1]
  inhibition: 40.2%

## CS(=O)(=O)c1ccc(N2CCN(C(=O)C3CCN(c4ccc(C=O)cc4)CC3)CC2)c([N+](=O)[O-])c1
[1]
  inhibition: 38.3%

## Fc1ncccc1OCc1cc(Cl)nc(N2CCNCC2)n1
PRVABC59, Concentration 49.5 uM, Number of replicates 2.0, Standard deviation 1.0140201320428779 %
  inhibition: 15.1%
PRVABC59, Concentration 99.01 uM, Number of replicates 2.0, Standard deviation 1.7990689115932277 %
  inhibition: 28.4%
PRVABC59, Concentration 198.0 uM, Number of replicates 2.0, Standard deviation 0.8686404786633404 %
  inhibition: 49%

## COc1ccc(S(=O)(=O)n2nc(OC(=O)c3cccc(-c4ccccc4Cl)c3)cc2N)cc1
PRVABC59, Concentration 49.5 uM, Number of replicates 2.0, Standard deviation 0.015159378472398365 %
  inhibition: 94.1%
PRVABC59, Concentration 99.01 uM, Number of replicates 2.0, Standard deviation 0.0016885713387404585 %
  inhibition: 94.1%
PRVABC59, Concentration 198.0 uM, Number of replicates 2.0, Standard deviation 0.07411371581986076 %
  inhibition: 93.9%

## c1ccc(-c2csc(C3CCN(Cc4c[nH]c5ccccc45)CC3)n2)cc1
PRVABC59, Concentration 49.5 uM, Number of replicates 2.0, Standard deviation 0.9101885047505917 %
  inhibition: 64.4%
PRVABC59, Concentration 99.01 uM, Number of replicates 2.0, Standard deviation 0.676804208631579 %
  inhibition: 66.1%
PRVABC59, Concentration 198.0 uM, Number of replicates 2.0, Standard deviation 0.5886424424408551 %
  inhibition: 66.1%

## c1ccc2sc(C3CCN(Cc4c[nH]c5ccccc45)CC3)nc2c1
PRVABC59, Concentration 49.5 uM, Number of replicates 2.0, Standard deviation 0.0213310257935456 %
  inhibition: 83.5%
PRVABC59, Concentration 99.01 uM, Number of replicates 2.0, Standard deviation 0.10666052376433739 %
  inhibition: 89.1%
PRVABC59, Concentration 198.0 uM, Number of replicates 2.0, Standard deviation 0.03774199707932348 %
  inhibition: 90.7%

## Cc1nc(C2CCN(Cc3c[nH]c4ccccc34)CC2)sc1C(=O)O
PRVABC59, Concentration 49.5 uM, Number of replicates 2.0, Standard deviation 1.7503606417061577 %
  inhibition: 29.1%
PRVABC59, Concentration 99.01 uM, Number of replicates 2.0, Standard deviation 0.7623791698480982 %
  inhibition: 49%
PRVABC59, Concentration 198.0 uM, Number of replicates 2.0, Standard deviation 0.018153490590612276 %
  inhibition: 66.9%

## c1ccc2oc(C3CCN(Cc4c[nH]c5ccccc45)CC3)nc2c1
PRVABC59, Concentration 49.5 uM, Number of replicates 2.0, Standard deviation 0.07645236015003325 %
  inhibition: 37.2%
PRVABC59, Concentration 99.01 uM, Number of replicates 2.0, Standard deviation 0.17318915555138958 %
  inhibition: 54.7%
PRVABC59, Concentration 198.0 uM, Number of replicates 2.0, Standard deviation 0.13417938126885842 %
  inhibition: 70.9%

## COC(=O)c1csc2cc(C(=O)N3CCCc4cc(CCN)ccc43)[nH]c12
PRVABC59, Concentration 49.5 uM, Number of replicates 2.0, Standard deviation 0.9658024514724747 %
  inhibition: 6.59%
PRVABC59, Concentration 99.01 uM, Number of replicates 2.0, Standard deviation 0.02626726469114151 %
  inhibition: 17.1%
PRVABC59, Concentration 198.0 uM, Number of replicates 2.0, Standard deviation 0.028287616021359725 %
  inhibition: 35.6%

## c1ccc2c([C@H]3CCN(C[C@H]4CCOC4)C3)c[nH]c2c1
PRVABC59, Concentration 49.5 uM, Number of replicates 2.0, Standard deviation 3.5400839111105795 %
  inhibition: 4.89%
PRVABC59, Concentration 99.01 uM, Number of replicates 2.0, Standard deviation 2.681337995191051 %
  inhibition: 11.3%
PRVABC59, Concentration 198.0 uM, Number of replicates 2.0, Standard deviation 1.591884445207739 %
  inhibition: 20.9%

## CS(=O)(=O)c1ccc(N2CCNCC2)cc1NC(=O)c1cccc2ncccc12
PRVABC59, Concentration 49.5 uM, Number of replicates 2.0, Standard deviation 1.82855821855933 %
  inhibition: 11.9%
PRVABC59, Concentration 99.01 uM, Number of replicates 2.0, Standard deviation 4.882597086209548 %
  inhibition: 19.4%
PRVABC59, Concentration 198.0 uM, Number of replicates 2.0, Standard deviation 6.745947359627227 %
  inhibition: 12.5%

## CCn1ccnc(N2CC[C@@H](CC(N)=O)C2)c1=O
PRVABC59, Concentration 49.5 uM, Number of replicates 2.0, Standard deviation 2.578637589312797 %
  inhibition: 7.29%
PRVABC59, Concentration 99.01 uM, Number of replicates 2.0, Standard deviation 2.4095461189610305 %
  inhibition: 15.8%
PRVABC59, Concentration 198.0 uM, Number of replicates 2.0, Standard deviation 1.1815224976183896 %
  inhibition: 30.8%

## Cc1cnccc1NC(=O)c1cccn(C[C@@H]2CCNC2)c1=O
PRVABC59, Concentration 49.5 uM, Number of replicates 2.0, Standard deviation 1.3483593644559142 %
  inhibition: 2.86%
PRVABC59, Concentration 99.01 uM, Number of replicates 2.0, Standard deviation 1.4355155911348652 %
  inhibition: 4.88%
PRVABC59, Concentration 198.0 uM, Number of replicates 2.0, Standard deviation 0.7536456684870648 %
  inhibition: 8.2%

## CNC(=O)c1cc(Cl)ccc1NS(=O)(=O)c1ccc(Oc2ccccc2Cl)cc1
PRVABC59, Concentration 49.5 uM, Number of replicates 2.0, Standard deviation 4.182044982903414 %
  inhibition: 16.8%
PRVABC59, Concentration 99.01 uM, Number of replicates 2.0, Standard deviation 0.7456984587318506 %
  inhibition: 44.5%
PRVABC59, Concentration 198.0 uM, Number of replicates 2.0, Standard deviation 0.5270959053225787 %
  inhibition: 31.5%

## CNC(=O)c1cc(Cl)c(OC)cc1NS(=O)(=O)c1ccc(Oc2ccccc2Cl)cc1
PRVABC59, Concentration 49.5 uM, Number of replicates 2.0, Standard deviation 2.6404535290867552 %
  inhibition: 34.2%
PRVABC59, Concentration 99.01 uM, Number of replicates 2.0, Standard deviation 0.459760751442422 %
  inhibition: 79.4%
PRVABC59, Concentration 198.0 uM, Number of replicates 2.0, Standard deviation 0.11085228072983687 %
  inhibition: 89.8%

## CNC(=O)c1cc(C#N)ccc1NS(=O)(=O)c1ccc(Oc2ccccc2Cl)cc1
PRVABC59, Concentration 49.5 uM, Number of replicates 2.0, Standard deviation 1.5671297466159566 %
  inhibition: 15.1%
PRVABC59, Concentration 99.01 uM, Number of replicates 2.0, Standard deviation 1.4439402403900108 %
  inhibition: 25.1%
PRVABC59, Concentration 198.0 uM, Number of replicates 2.0, Standard deviation 0.43015410765006534 %
  inhibition: 58.3%

## Cc1cc(NS(=O)(=O)c2ccc(Oc3ccccc3Cl)cc2)c(C(=O)NCC(F)(F)F)cc1F
PRVABC59, Concentration 49.5 uM, Number of replicates 2.0, Standard deviation 1.109661109382951 %
  inhibition: 38%
PRVABC59, Concentration 99.01 uM, Number of replicates 2.0, Standard deviation 0.5262974754243883 %
  inhibition: 43.1%
PRVABC59, Concentration 198.0 uM, Number of replicates 2.0, Standard deviation 0.754567504357695 %
  inhibition: 32.6%

## NC(=O)c1ccccc1NS(=O)(=O)c1ccc(Oc2ccccc2Cl)cc1
PRVABC59, Concentration 49.5 uM, Number of replicates 2.0, Standard deviation 0.8239548725855442 %
  inhibition: -1.32%
PRVABC59, Concentration 99.01 uM, Number of replicates 2.0, Standard deviation 0.884539787208196 %
  inhibition: 2%
PRVABC59, Concentration 198.0 uM, Number of replicates 2.0, Standard deviation 0.6321029239261367 %
  inhibition: 31.5%
